# Most compounds without a hit are left out; they make up all but 3% or so of the library.
# C8 TRAIL sens: sensitizes caspase-8 expressing cells to TRAIL; NB7+C8 cells + TRAIL, ATPlite viability luminescence; inhibition (viability loss, TRAIL sensitization), % at 10 µM; 360,000 tested, 1% active;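 active means compounds causing at least 50% loss of cell viability in the single-dose screen, relative to plate controls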
# SENP7 block: SENP7 protease inhibition; AID 434973; 330,000 tested, 1.5% active; recombinant SENP7, Z-RLRGG-aminoluciferin luminescence, 40 min; inhibition, % at 5 µM;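 active means inhibition above about 50% at the single test dose, limit read from the data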;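 further: plate controls were DMSO with enzyme for no effect and no enzyme buffer wells for full effect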
# SENP8 block-1: blocks the human protease SENP8; purified SENP8, Z-RLRGG-aminoluciferin cleavage, luminescence; 330,000 tested, 1.2% active; AID 2540; inhibition, % at 10 µM; in the data active means inhibition above about 50%
# PPC-1+TRAIL kill: PPC-1 cancer cell killing with TRAIL present | 220,000 tested, 0.41% active | PPC-1 cells + TRAIL, ATPLite viability luminescence | cell killing (% activity), % at 4 µM or 5 µM;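 active means cell killing above 50% in the first pass at 4 µM, then a duplicate retest at 5 µM averaging 50% or more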;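 further: plate controls were cells with TRAIL plus DMSO for no effect and medium-only wells lacking cells for full effect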
# SENP6 inh: SENP6 protease inhibition; 330,000 tested, 1.8% active; Q9GZR1; inhibition, % at 10 µM; Recombinant SENP6 catalytic domain, aminoluciferin luminescence;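 active means inhibition above about 50% at the single tested dose, limit read from the data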;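 further: plate controls were DMSO wells with enzyme for no effect and DMSO wells lacking enzyme for full effect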
# Target sequence (Q9GZR1 628-1112 limits assumed): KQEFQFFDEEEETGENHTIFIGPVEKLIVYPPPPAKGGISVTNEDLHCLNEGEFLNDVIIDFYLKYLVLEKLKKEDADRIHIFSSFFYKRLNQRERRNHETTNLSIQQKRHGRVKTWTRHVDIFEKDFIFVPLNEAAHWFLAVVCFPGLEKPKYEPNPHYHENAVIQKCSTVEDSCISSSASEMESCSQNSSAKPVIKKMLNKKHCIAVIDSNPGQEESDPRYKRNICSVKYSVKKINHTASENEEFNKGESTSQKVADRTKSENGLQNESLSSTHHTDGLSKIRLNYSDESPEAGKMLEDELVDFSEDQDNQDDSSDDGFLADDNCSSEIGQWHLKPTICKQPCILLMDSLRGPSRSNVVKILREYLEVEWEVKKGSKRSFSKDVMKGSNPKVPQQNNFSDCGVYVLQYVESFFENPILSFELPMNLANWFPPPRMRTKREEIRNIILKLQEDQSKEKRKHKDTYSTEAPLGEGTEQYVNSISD
# SENP8 block-2: SENP8 (human) protease inhibition. Q96LD8. recombinant SENP8, Nedd8 substrate fluorescence. inhibition, % at 20 µM. 360,000 tested, 0.64% active; in the data active means inhibition mostly above about 40%, no sharp cut-off; inactive means mostly below about 27%
# SENP8 conf: confirmation of human SENP8 protease inhibitors; inhibition, % at 12.5 µM; shares compounds with SENP7 block; Recombinant SENP8, Z-RLRGG-aminoluciferin luminescence, 60 min; 6,200 tested, 40% active;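 active means mean inhibition across replicates above about 50%, limit read from the data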
# SENP6 confirm: human SENP6 inhibition, confirmed; shares compounds with SENP7 block; recombinant SENP6, Z-RLRGG-aminoluciferin luminescence; inhibition, % at 12.5 µM; 6,200 tested, 58% active; AID 488915
# SENP7 confirm: human SENP7 inhibition, confirmed; shares compounds with SENP7 block; recombinant SENP7, Z-RLRGG-aminoluciferin luminescence, 40 min; inhibition, % at 12.5 µM; 6,200 tested, 69% active
# Casp3 select: selectivity test for SENP inhibitors: human caspase-3 inhibition; shares compounds with SENP7 block; purified caspase-3, Z-DEVD-aminoluciferin luminescence, 60 min; inhibition, % at 12.5 µM; 6,200 tested, 60% active; AID 488918;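 active means mean inhibition above about 50%, limit read from the data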;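 further: plate controls were enzyme with DMSO for no effect and wells without caspase-3 for full effect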
# SENP luc ctr: luminescence interference (SENP counter-screen); shares compounds with SENP7 block; Pre-incubated SENP8/Z-RLRGG-aminoluciferin, luciferase luminescence interference; inhibition, % at 12.5 µM; 6,200 tested, 39% active; AID 488919;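 active means mean inhibition above about 50% when retested at one dose, limit read from the data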;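 further: plate controls were DMSO wells with completed reaction for no effect and substrate without enzyme for full effect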
# Starred values were filed as active, the others as inactive; i = inactive; . = not tested or not shown.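 How the source made its calls, unless noted: active means mean inhibition above about 50% in the one-dose retest (limit read from the data); inactive means the rest.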
SMILES,C8 TRAIL sens,SENP7 block,SENP8 block-1,PPC-1+TRAIL kill,SENP6 inh,SENP8 block-2,SENP8 conf,SENP6 confirm,SENP7 confirm,Casp3 select,SENP luc ctr
N#Cc1ccccc1CSc1ccc(-c2nc3ccccc3[nH]2)cn1,15,6,49,2,64*,-48,67*,63*,80*,34,53*
Cc1cc(C)cc(C(=O)NCC(=O)N2CCC(C(N)=O)CC2)c1,3,-6,-17,.,-4,21,.,.,.,.,.
CCCCc1nc2cc(C(=O)NC3CCOC(C)(C)C3)ccc2o1 (stereo unspecified),4,80*,-12,.,-12,13,-14,-9,-11,-4,-11
CC(=O)Nc1ccc2nc(-c3cccn3C)[nH]c2c1,0,4,1,.,-7,-142,.,.,.,.,.
CCCS(=O)(=O)c1cnc(C2COc3ccccc3O2)nc1N (stereo unspecified),40,94*,87*,.,93*,13,82*,92*,100*,96*,17
O=C(COC(=O)C1=COCCO1)Nc1ccc([N+](=O)[O-])cc1C(F)(F)F,-3,3,-10,.,-6,16,.,.,.,.,.
C=CCOc1cccc(/C=C/c2nc3ccccc3c(=O)[nH]2)c1,57*,82*,28,.,37,-35,-10,4,12,17,13
COC(=O)c1nn(-c2ccc3c(c2)CCN3C(C)=O)cc1O,81*,85*,75*,76*,91*,-293,-5,82*,97*,96*,84*
CN1C(=O)/C(=C2\SC(=S)N(CCCCCC(=O)O)C2=O)c2ccccc21,-7,-6,-2,12,0,16,.,.,.,.,.
CC1CCCCN1C(=S)Nc1ccc(S(=O)(=O)N2CCCCC2)cc1 (stereo unspecified),-14,.,.,.,.,17,.,.,.,.,.
O=C(N/N=C/c1ccc(-c2ccccc2C(=O)O)o1)c1cccs1,0,19,21,22,51*,-307,41,32,64*,73*,20
O=C(Nc1ccccc1C(=O)N/N=C/c1ccc(O)cc1)c1ccccc1,79*,61*,23,29,65*,-128,-5,3,81*,86*,64*
CCCCC(=O)N(C)c1c(C)nc2ccc(C(=O)N3CCN(C(=O)c4ccco4)CC3)cn12,-1,.,.,.,.,0,.,.,.,.,.
Cc1csc(NC(=O)COc2ccc3c(c2)CCC3)n1,19,84*,74*,.,82*,6,81*,80*,96*,80*,46
O=C(NC1(O)C(=O)c2ccccc2C1=O)c1c(Cl)cccc1Cl,-6,60*,64*,18,65*,97*,67*,86*,75*,9,6
COc1cccc(/C=N/NC(=O)c2ccccc2NC(=O)c2ccco2)c1OC,4,0,-7,-1,-13,-48,.,.,.,.,.
c1coc(-c2nnc(-c3cccs3)o2)c1,13,16,-7,22,3,-230,.,.,.,.,.
C[C@H]1CN=C(N(C)C)N1CCc1ccc(F)cc1,0,4,-2,.,1,8,.,.,.,.,.
COc1ccc(C(=O)O/N=C(\N)c2ccccn2)cc1,92*,101*,96*,.,97*,14,99*,100*,104*,99*,97*
COc1cc(/C=C2/C(=N)N3C(SC)=NSC3=NC2=O)ccc1OC(=O)c1ccco1,-44,8,64*,.,53*,8,75*,73*,92*,68*,13
CCc1cc(=O)oc2cc(OC(C)C(=O)N3CC[C@@]4(O)CCCC[C@H]4C3)ccc12 (stereo partly specified),0,.,.,.,.,3,.,.,.,.,.
COc1ccc(C(=O)Nc2ccccc2C(N)=O)cc1,52*,37,5,32,65*,-23,22,19,68*,65*,53*
O=C(Nc1cccc(S(=O)(=O)N2CCCCC2)c1)C1COc2ccccc2O1 (stereo unspecified),5,9,-2,.,-4,3,.,.,.,.,.
COc1ccc(-n2sc3ccc(F)cc3c2=O)cc1,-5,79*,91*,.,91*,21,96*,95*,102*,96*,92*
Cc1sc(NC(=O)/C=C/c2ccco2)c(C(=O)O)c1C,37,16,50,31,73*,14,72*,69*,88*,85*,48
SMILES,C8 TRAIL sens,SENP7 block,SENP8 block-1,PPC-1+TRAIL kill,SENP6 inh,SENP8 block-2,SENP8 conf,SENP6 confirm,SENP7 confirm,Casp3 select,SENP luc ctr
O=C1NC(=O)C2(CCC(C3CCCCC3)CC2)N1 (stereo unspecified),-6,.,.,.,.,1,.,.,.,.,.
COc1ccccc1NC(=S)Nc1cccc2cnccc12,20,81*,1,26,91*,-122,-11,10,-4,4,1
Cc1noc(C)c1S(=O)(=O)N(C)C[C@H]1Oc2ccc(NC(=O)Cc3ccccc3)cc2C(=O)N([C@H](C)CO)C[C@@H]1C,2,-6,0,.,8,-3,.,.,.,.,.
O=S(=O)(c1ccccc1)N1CCCCC1CCc1ccccc1 (stereo unspecified),-12,.,.,.,.,10,.,.,.,.,.
CC1(C(=O)Nc2cnc3ccccc3c2)CCN1Cc1ccccc1OC(F)F (stereo unspecified),28,.,.,.,.,3,.,.,.,.,.
CC[n+]1c(/C=C/N(C)c2ccccc2)oc2ccc(Cl)cc21,20,3,10,7,4,2,.,.,.,.,.
O=C1C(=Cc2cccs2)C(=O)c2ccccc21,1,12,10,-1,31,10,.,.,.,.,.
O=C(/C=C/Nc1cccc(F)c1)c1ccco1,27,73*,52*,7,82*,-265,-10,72*,94*,85*,78*
CCCCn1c(NC(=O)c2ccc(Br)o2)c(S(=O)(=O)c2ccccc2)c2nc3ccccc3nc21,5,49,86*,-2,87*,-286,-3,40,12,-5,-4
COc1cccc(-c2cc(C(=O)Nc3cccnc3)no2)c1,33,80*,65*,28,55*,3,47,78*,93*,83*,29
O=C(Nc1ccc(-c2cn3ccccc3n2)cc1)c1ccc(Cl)cc1,0,-4,-4,23,-3,-24,.,.,.,.,.
CCN(CC(=O)Nc1ccc(NC(C)=O)cc1)C(=O)c1cc(S(=O)(=O)N2CCCCCC2)ccc1OC,12,3,-1,.,-14,-5,.,.,.,.,.
CCN1C(=O)/C(=C/c2cccs2)SC1=Nc1ccc(OC)cc1,1,5,-4,-6,-20,21,.,.,.,.,.
